{"source": "PubChem BioAssay (EPA / NIEHS)", "note": "Activity calls are given as the source filed them. The calls were made as follows: active = hit-call score of the fitted dose curve at least 0.9, where 1 is the maximum; inactive = score below 0.9.", "data": [{"read-out": "Bcl-2 (BAX) gene, BAX (gene 581)", "experiment": "LTEA_HepaRG_BAX: Life Technologies and Expression Analysis (LTEA) Assay for Bcl-2 (BAX) gene using HepaRG (AID 2283470)", "conditions": "mRNA level, 48 h; actives raise or lower the signal", "summary_of_the_method": "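Differentiated human HepaRG cells, plated 48 h then switched to serum-free induction medium, were exposed 48 h to 8 half-log concentrations up to 100 uM in 0.5% DMSO; BAX mRNA measured by qRT-PCR, normalized to ACTB, GAPDH, POLR2A.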", "values": [{"smiles": "CCn1nc(Cc2ccccc2)cc1C1CCN(C[C@H]2C[C@H](N(C)[C@@H](C(=O)O)C(C)C)C[C@@H]2c2cccc(F)c2)CC1", "outcome": "inactive"}, {"smiles": "O=c1n(CC2CO2)c(=O)n(CC2CO2)c(=O)n1CC1CO1", "note": "(configuration not stated)", "AC50": "83.4 µM (active)"}, {"smiles": "O=C(O)CCN(C1(C(=O)NO)CCCC1)S(=O)(=O)c1ccc(Oc2ccc(F)cc2)cc1", "outcome": "inactive"}, {"smiles": "CCNc1ccccc1", "outcome": "inactive"}, {"smiles": "Cc1c(-c2cccnc2)c2ccccc2n1CCCCC(=O)O", "outcome": "inactive"}, {"smiles": "COC(=O)c1ccccc1O", "outcome": "inactive"}, {"smiles": "CC1=CC(=O)CC(C)(C)C1", "outcome": "inactive"}, {"smiles": "O=C(O)c1cc(N=Nc2ccc(S(=O)(=O)Nc3ccccn3)cc2)ccc1O", "outcome": "inactive"}, {"smiles": "CC(=O)OC[C@H]1O[C@@](COC(C)=O)(O[C@H]2O[C@H](COC(C)=O)[C@@H](OC(C)=O)[C@H](OC(C)=O)[C@H]2OC(C)=O)[C@@H](OC(C)=O)[C@@H]1OC(C)=O", "outcome": "inactive"}, {"smiles": "CC(C)CC(C)(O)C#CC(C)(O)CC(C)C", "note": "(configuration not stated)", "outcome": "inactive"}, {"smiles": "CC(C)(O)c1coc(S(=O)(=O)NC(=O)Nc2c3c(cc4c2CCC4)CCC3)c1", "outcome": "inactive"}, {"smiles": "CC(C)CCCCCCCOC(=O)CCCCC(=O)OCCCCCCCC(C)C", "outcome": "inactive"}, {"smiles": "CCOc1cccc(-n2cc(C(=O)N3CCN(c4cc(C(=O)O)c5ccccc5c4)CC3)nc2-c2ccc(C)cc2)c1", "AC50": "12.5 µM (active)"}, {"smiles": "COc1ccc2sc(C(=O)Nc3nnn[nH]3)c(OC(C)C)c2c1", "AC50": "50 µM (active)"}, {"smiles": "Clc1nc(Cl)c(Cl)c(Cl)c1Cl", "outcome": "inactive"}, {"smiles": "COC(=O)CC(=O)OC", "outcome": "inactive"}, {"smiles": "O=c1[nH]c2ccc(S(=O)CCN3CCC(Cc4ccc(F)cc4)CC3)cc2o1", "note": "(configuration not stated)", "outcome": "inactive"}]}]}
